Binding signal data for 15 sequences are collected here from article PMC5700166.

Residue numbers refer to the chain shown, from its start.

Assay in all cases: protein-binding microarray (PBM); PBM: ~300 nM protein, 6 mM HEPES pH 7.8, 80 mM KCl, 0.5 mM EDTA, 0.5 mM EGTA, 6% glycerol, 35 ng/ul poly-dIdC, 1% milk, 1 h, room temperature; Ap Aiptasia and Nv Nematostella (sea anemones) / Co Capsaspora / Aq Amphimedon (sponge) / Dm Drosophila / Hu human; RHD is the Rel homology domain; high values mean tight binding
Settings in all cases: dsDNA, one strand shown

The target in one experiment is T1, GST-Ap-NF-kB RHD (Exaiptasia pallida (Aiptasia), UniProt A0A913YAJ5 2-422).
T1 sequence: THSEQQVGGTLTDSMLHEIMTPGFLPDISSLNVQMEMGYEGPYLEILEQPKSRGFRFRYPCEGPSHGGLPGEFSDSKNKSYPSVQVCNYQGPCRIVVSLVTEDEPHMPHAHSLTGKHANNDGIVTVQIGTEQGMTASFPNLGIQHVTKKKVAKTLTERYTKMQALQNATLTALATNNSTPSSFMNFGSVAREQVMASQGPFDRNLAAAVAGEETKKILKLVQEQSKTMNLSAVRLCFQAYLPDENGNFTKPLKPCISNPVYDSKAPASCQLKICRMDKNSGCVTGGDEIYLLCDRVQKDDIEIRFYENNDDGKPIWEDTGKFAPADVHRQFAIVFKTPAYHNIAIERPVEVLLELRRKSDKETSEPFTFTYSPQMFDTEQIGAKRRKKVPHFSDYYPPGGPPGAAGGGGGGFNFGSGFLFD

Experiment [1] has as its target T2, GST-Nv-NF-kB (Cys allele) (Nematostella vectensis, UniProt E5G601 2-411).
T2 sequence: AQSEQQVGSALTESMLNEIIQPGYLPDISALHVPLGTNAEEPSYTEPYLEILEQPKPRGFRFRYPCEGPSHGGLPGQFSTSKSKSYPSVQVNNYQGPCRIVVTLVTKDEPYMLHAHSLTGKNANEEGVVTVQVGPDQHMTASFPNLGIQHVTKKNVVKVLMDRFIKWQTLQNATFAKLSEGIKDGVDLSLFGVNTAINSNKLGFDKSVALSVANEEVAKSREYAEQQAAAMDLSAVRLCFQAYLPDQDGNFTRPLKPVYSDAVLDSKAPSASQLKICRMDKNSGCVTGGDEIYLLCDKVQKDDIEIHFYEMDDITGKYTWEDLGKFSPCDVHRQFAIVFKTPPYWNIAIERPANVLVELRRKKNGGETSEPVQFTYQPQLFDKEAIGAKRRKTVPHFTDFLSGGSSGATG

Experiment [2] deals with T3, GST-Nv-NF-kB (Ser allele) (Nematostella vectensis, UniProt A7UNT2 2-411).
T3 sequence: T2 sequence with Q21R, C66S, S207N, E215Q, V217A, E225K, A268E, D399E

The next experiment has as its target T4, GST-Dm-Relish (Drosophila melanogaster, UniProt Q94527 99-473).
T4 sequence: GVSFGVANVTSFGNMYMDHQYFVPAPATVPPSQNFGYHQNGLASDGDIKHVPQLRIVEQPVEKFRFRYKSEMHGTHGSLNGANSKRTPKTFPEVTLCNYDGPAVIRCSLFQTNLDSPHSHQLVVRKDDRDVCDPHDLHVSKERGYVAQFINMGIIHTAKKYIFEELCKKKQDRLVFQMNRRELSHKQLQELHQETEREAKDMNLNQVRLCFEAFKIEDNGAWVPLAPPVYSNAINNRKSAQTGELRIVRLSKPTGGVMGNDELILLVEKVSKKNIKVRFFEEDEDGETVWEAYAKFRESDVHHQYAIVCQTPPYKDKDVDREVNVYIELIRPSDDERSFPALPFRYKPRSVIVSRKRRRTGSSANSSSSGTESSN

The target of another experiment is T5, GST-Aq-NF-kB (Amphimedon queenslandica, UniProt A9Y5G7 2-389).
T5 sequence: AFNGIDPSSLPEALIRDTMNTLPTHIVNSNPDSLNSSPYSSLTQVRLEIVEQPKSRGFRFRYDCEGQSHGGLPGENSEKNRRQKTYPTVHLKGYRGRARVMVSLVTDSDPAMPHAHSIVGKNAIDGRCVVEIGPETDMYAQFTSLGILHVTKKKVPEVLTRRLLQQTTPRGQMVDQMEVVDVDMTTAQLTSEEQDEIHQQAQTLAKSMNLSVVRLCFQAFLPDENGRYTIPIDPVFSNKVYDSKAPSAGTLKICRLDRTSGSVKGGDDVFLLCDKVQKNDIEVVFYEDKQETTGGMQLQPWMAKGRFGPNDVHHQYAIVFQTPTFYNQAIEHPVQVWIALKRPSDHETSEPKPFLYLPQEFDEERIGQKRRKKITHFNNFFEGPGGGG

The target in the next experiment is GST-Hu-p50 (Homo sapiens, UniProt P19838 7-356).
A further experiment concerns the target T6, GST-Co-NF-kB (Capsaspora owczarzaki, UniProt F1ARL5 200-546).
T6 sequence: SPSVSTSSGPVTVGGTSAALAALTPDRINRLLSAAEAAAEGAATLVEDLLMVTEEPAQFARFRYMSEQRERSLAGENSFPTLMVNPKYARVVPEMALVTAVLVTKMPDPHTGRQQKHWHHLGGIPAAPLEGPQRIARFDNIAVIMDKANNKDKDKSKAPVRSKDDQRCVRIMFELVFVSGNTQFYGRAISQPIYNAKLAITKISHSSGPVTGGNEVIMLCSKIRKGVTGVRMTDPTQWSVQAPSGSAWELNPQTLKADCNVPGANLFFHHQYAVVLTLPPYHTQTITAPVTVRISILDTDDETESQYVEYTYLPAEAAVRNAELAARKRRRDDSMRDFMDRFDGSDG

GST-Hu-p50, sequence (P19838 7-356): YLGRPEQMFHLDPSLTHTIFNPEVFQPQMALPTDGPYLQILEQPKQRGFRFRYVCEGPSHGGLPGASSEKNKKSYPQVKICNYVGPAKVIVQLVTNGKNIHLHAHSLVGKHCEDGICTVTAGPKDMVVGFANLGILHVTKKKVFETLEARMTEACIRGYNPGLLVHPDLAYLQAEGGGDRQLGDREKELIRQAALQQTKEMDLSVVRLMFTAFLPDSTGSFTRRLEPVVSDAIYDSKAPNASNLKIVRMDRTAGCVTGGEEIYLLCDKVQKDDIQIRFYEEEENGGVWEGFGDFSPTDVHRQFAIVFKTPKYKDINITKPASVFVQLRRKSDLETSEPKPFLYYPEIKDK

In the case of “CCGATTAACATCAAAGAAGTCCCTGATGTTAATCGGGTCTTGATTCGCTTGACGCTGCTG”, the binding signal is 5.78 z-score in the experiment with GST-Ap-NF-kB RHD; 6.68 z-score in experiment [1]; 6.97 z-score in experiment [2]; 5.18 z-score with GST-Dm-Relish; 5.56 z-score with GST-Aq-NF-kB; 5.29 z-score with GST-Hu-p50.
With “CCGATTAACATCAGGAAATTACCTGATGTTAATCGGGTCTTGATTCGCTTGACGCTGCTG”, the binding signal stood at 1.96 z-score in the experiment with GST-Ap-NF-kB RHD; 4.03 z-score in experiment [1]; 5.26 z-score in experiment [2]; 4.76 z-score with GST-Dm-Relish; 5.23 z-score with GST-Aq-NF-kB; 3.82 z-score in the experiment with GST-Hu-p50.
Consider “CCGATTAACATCAAAACACCCCCTGATGTTAATCGGGTCTTGATTCGCTTGACGCTGCTG”, for which the binding signal stood at 6.39 z-score with GST-Ap-NF-kB RHD; 5.71 z-score in experiment [1]; 5.54 z-score with GST-Co-NF-kB; 6.95 z-score in the experiment with GST-Dm-Relish; 6.53 z-score in the experiment with GST-Aq-NF-kB; 6.04 z-score in the experiment with GST-Hu-p50.
With “CCGATTAACATCAGGGGCTTTACTGATGTTAATCGGGTCTTGATTCGCTTGACGCTGCTG”, the binding signal with GST-Ap-NF-kB RHD came to 4.24 z-score; in experiment [1] it was 5.11 z-score; in experiment [2] it was 3.48 z-score; with GST-Dm-Relish it was 7.41 z-score; in the experiment with GST-Aq-NF-kB, 5.73 z-score; with GST-Hu-p50, 4.83 z-score.
Consider “CCGATTAACATCACGGTTATTCCTGATGTTAATCGGGTCTTGATTCGCTTGACGCTGCTG”, for which the binding signal in the experiment with GST-Ap-NF-kB RHD was 1.09 z-score; in experiment [1] it was 1.52 z-score; in experiment [2], 2.15 z-score; with GST-Dm-Relish, 3.64 z-score; in the experiment with GST-Aq-NF-kB, 2.03 z-score; with GST-Hu-p50, 3.59 z-score.
Consider “CCGATTAACATCAGGGAGTTCACTGATGTTAATCGGGTCTTGATTCGCTTGACGCTGCTG”, for which the binding signal in the experiment with GST-Ap-NF-kB RHD worked out at 2.23 z-score; in experiment [1], 2.42 z-score; in experiment [2], 1.78 z-score; in the experiment with GST-Dm-Relish it was 5.79 z-score; with GST-Aq-NF-kB, 4.22 z-score; in the experiment with GST-Hu-p50, 2.32 z-score.
On to “CCGATTAACATCAGAAAGTCCCATGATGTTAATCGGGTCTTGATTCGCTTGACGCTGCTG”, for which the binding signal was 5.73 z-score in the experiment with GST-Ap-NF-kB RHD; 7.09 z-score in experiment [1]; 6.43 z-score in experiment [2]; 6.06 z-score with GST-Dm-Relish; 5.57 z-score in the experiment with GST-Aq-NF-kB; 4.63 z-score with GST-Hu-p50.
“CCGATTAACATCACGGAATTCCCTGATGTTAATCGGGTCTTGATTCGCTTGACGCTGCTG”: the binding signal in the experiment with GST-Ap-NF-kB RHD was found to be 6.01 z-score; in experiment [1], 6.74 z-score; in the experiment with GST-Co-NF-kB, 3.4 z-score; with GST-Dm-Relish it was 7.05 z-score; with GST-Aq-NF-kB, 7.07 z-score; in the experiment with GST-Hu-p50, 4.62 z-score.
Take “CCGATTAACATCACCGAACCCCCTGATGTTAATCGGGTCTTGATTCGCTTGACGCTGCTG”: the binding signal with GST-Ap-NF-kB RHD worked out at 5.86 z-score; in experiment [1], 3.55 z-score; with GST-Co-NF-kB, 2.04 z-score; in the experiment with GST-Dm-Relish it was 4.86 z-score; with GST-Aq-NF-kB, 3.82 z-score; with GST-Hu-p50, 5.57 z-score.
Regarding “CCGATTAACATCAGGAAGTACCCTGATGTTAATCGGGTCTTGATTCGCTTGACGCTGCTG”, the binding signal came out at 3.65 z-score in the experiment with GST-Ap-NF-kB RHD; 3.73 z-score in experiment [1]; 3.95 z-score in experiment [2]; 6.69 z-score in the experiment with GST-Dm-Relish; 6.15 z-score with GST-Aq-NF-kB; 3.47 z-score with GST-Hu-p50.
With “CCGATTAACATCAGGAAAGTCCCTGATGTTAATCGGGTCTTGATTCGCTTGACGCTGCTG”, the binding signal with GST-Ap-NF-kB RHD worked out at 7.69 z-score; in experiment [1] it was 10.6 z-score; in experiment [2], 8.2 z-score; with GST-Dm-Relish, 8.43 z-score; with GST-Aq-NF-kB, 9.81 z-score; with GST-Hu-p50, 7.09 z-score.
In the case of “CCGATTAACATCAGGGACTTCACTGATGTTAATCGGGTCTTGATTCGCTTGACGCTGCTG”, the binding signal was found to be 3.82 z-score in the experiment with GST-Ap-NF-kB RHD; 4.27 z-score in experiment [1]; 4.08 z-score in experiment [2]; 7.9 z-score in the experiment with GST-Dm-Relish; 5.14 z-score with GST-Aq-NF-kB; 4.12 z-score in the experiment with GST-Hu-p50.
For the sequence “CCGATTAACATCAGGAAATCACCTGATGTTAATCGGGTCTTGATTCGCTTGACGCTGCTG”, the binding signal was determined as 2.81 z-score with GST-Ap-NF-kB RHD; 3.51 z-score in experiment [1]; 3.89 z-score in experiment [2]; 7.51 z-score in the experiment with GST-Dm-Relish; 4.87 z-score in the experiment with GST-Aq-NF-kB; 5.42 z-score with GST-Hu-p50.
Turning to “CCGATTAACATCAAATAAGCCCCTGATGTTAATCGGGTCTTGATTCGCTTGACGCTGCTG”, the binding signal in the experiment with GST-Ap-NF-kB RHD stood at 3.57 z-score; in experiment [1], 5.54 z-score; with GST-Co-NF-kB, 1.15 z-score; in the experiment with GST-Dm-Relish, 4.29 z-score; with GST-Aq-NF-kB it was 5.74 z-score; with GST-Hu-p50, 4.31 z-score.
On to “CCGATTAACATCAGGATAGCCCCTGATGTTAATCGGGTCTTGATTCGCTTGACGCTGCTG”, for which the binding signal with GST-Ap-NF-kB RHD is 4 z-score; in experiment [1], 4.29 z-score; in experiment [2], 2.73 z-score; with GST-Dm-Relish, 2.38 z-score; with GST-Aq-NF-kB, 5.49 z-score; with GST-Hu-p50 it was 3.65 z-score.
